The values below come from the supplement of paper PMC10498489.

The campaign covered roughly 2,300 compounds. About 330 (14%) showed activity.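 The calls were made as follows: active = median modified Z-score above 1.96; inactive = 1.96 or below.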 A selection follows.

The test deals with HepG2 Srxn1-GFP reporter cells (+30 nM CDDO-Me). As to the kind of experiment: Srxn1-GFP intensity median modified Z-score relative to plate median; higher = stronger NRF2 / oxidative stress reporter activation, active = hit call of the paper. To be noted: 10 µM; exposure time: 24h. A digest of the protocol: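 Per-cell cytoplasmic GFP was measured on confocal images of formaldehyde-fixed, Hoechst-stained HepG2 Srxn1-GFP BAC reporter cells, excluding images with fewer than 100 cells. Before this, the cells (20,000 per well, 96-well plates) were co-exposed for 24 h to compound at 10 μM and an NRF2 activator at 30 nM with ≤0.1% DMSO, in three replicate plates. Each value is the median over replicates of the per-plate modified Z-score of GFP intensity. That score was scaled with 1.4826 × median absolute deviation.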
Turning to `C[N+](C)(C)CCCCCC[N+](C)(C)C` [euspeclibcmpd1134], the “Srxn1-GFP intensity median modified Z-score” value was -0.198 (inactive).
With `CC(C)[N+]1(C)C2CC[C@H]1C[C@@H](OC(=O)C(CO)c1ccccc1)C2` (some centres undefined) [euspeclibcmpd162], the “Srxn1-GFP intensity median modified Z-score” value was 0.508 (inactive).
As for `CC1(C)S[C@@H]2[C@H](N3C(=O)C(c4ccccc4)NC3(C)C)C(=O)N2C1C(=O)O` (stereo partly drawn) [euspeclibcmpd2360], the “Srxn1-GFP intensity median modified Z-score” value was -0.502 (inactive).
Regarding `O=c1c(O)cc2c(O)oc3c(=O)c(O)cc4c(O)oc1c2c43` [euspeclibcmpd1077], the “Srxn1-GFP intensity median modified Z-score” value is 0.204 (inactive).
On to `O=C(O[C@@H]1Cc2c(O)cc(O)cc2O[C@@H]1c1cc(O)c(O)c(O)c1-c1c([C@H]2Oc3cc(O)cc(O)c3C[C@H]2OC(=O)c2cc(O)c(O)c(O)c2)cc(O)c(O)c1O)c1cc(O)c(O)c(O)c1` [euspeclibcmpd2312], for which the “Srxn1-GFP intensity median modified Z-score” value is -0.214 (inactive).
On to `Cc1ccccc1-n1cnnc1SCC(=O)c1ccc2c(c1)OCCO2`, for which the “Srxn1-GFP intensity median modified Z-score” value is 1.22 (inactive).
Turning to `Cc1ccc(NC(=O)c2ccc(CN3CCN(C)CC3)cc2)cc1N=c1nc(-c2cccnc2)cc[nH]1` [euspeclibcmpd1311], the “Srxn1-GFP intensity median modified Z-score” value is 4.53 (active).
Turning to `CC(C)c1c(C(=O)Nc2ccccc2)c(-c2ccccc2)c(-c2ccc(F)cc2)n1CC[C@@H](O)C[C@@H](O)CC(=O)O` [euspeclibcmpd2076], the “Srxn1-GFP intensity median modified Z-score” value is 0.0135 (inactive).
Regarding `O=C(O)c1ccccc1Nc1cccc(C(F)(F)F)c1` [euspeclibcmpd370], the “Srxn1-GFP intensity median modified Z-score” value is 2.94 (active).
Consider `Nc1ccc(S(=O)(=O)N=c2nccc[nH]2)cc1` [euspeclibcmpd274], for which the “Srxn1-GFP intensity median modified Z-score” value was -0.479 (inactive).
With `CS(=O)(=O)c1ccc(N)cc1`, the “Srxn1-GFP intensity median modified Z-score” value is 0.342 (inactive).
Turning to `O=C(Nc1ccc([N+](=O)[O-])cc1Cl)c1cc(Cl)ccc1O` [euspeclibcmpd562], the “Srxn1-GFP intensity median modified Z-score” value is 2.35 (active).
To `CC(C)C(=O)C1C(=O)O[C@@H](c2ccoc2)[C@]2(C)C(O)[C@@H](O)[C@@]34OC5(C)OC67CC(C)(C(O)[C@]6(O)[C@@H](O)[C@]3(O5)C12)[C@H](CC(=O)O)[C@]74C` (some centres undefined) [euspeclibcmpd1385] belongs -0.12 (inactive); to `OC[C@H]1O[C@@](CO)(O[C@@H]2O[C@H](CO)[C@@H](O)[C@H](O)[C@H]2O)[C@@H](O[C@@H]2O[C@H](CO)[C@@H](O)[C@H](O)[C@H]2O)[C@@H]1O` [euspeclibcmpd1323], 0.146 (inactive); to `CC[C@H]1OC(=O)C(C)[C@@H](O[C@H]2C[C@@](C)(OC)[C@@H](O)[C@H](C)O2)[C@H](C)[C@@H](O[C@@H]2O[C@H](C)C[C@H](N(C)C)[C@H]2O)[C@](C)(O)C[C@@H](C)CN(C)[C@H](C)[C@@H](O)[C@]1(C)O` (some centres undefined) [euspeclibcmpd690], 1.41 (inactive).
In the case of `N=c1[nH]cnc2[nH]cnc12` [euspeclibcmpd349], the “Srxn1-GFP intensity median modified Z-score” value is -0.183 (inactive).
In the case of `CS(=O)(=O)OCCCCOS(C)(=O)=O` [euspeclibcmpd40], the “Srxn1-GFP intensity median modified Z-score” value is 1.41 (inactive).
Regarding `CC(=O)Oc1ccccc1C(=O)O` [euspeclibcmpd28], the “Srxn1-GFP intensity median modified Z-score” value is 61 (active).
As for `COc1cc(C)c(C(=O)Oc2cc(C)c(C(=O)O)c(O)c2C)c(OC)c1C` [euspeclibcmpd1550], the figure is 1.38 (inactive).
